NADH enzymes – blocks coupling enzymes of NAD/NADH assays | IC50, µM (highest dose often 10 µM), for inactives: at the highest dose inhibition | coupled PK/LDH NADH assays, four targets | 0.02% of 65,000 active;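 active = single-dose screening hits from any of four coupled enzyme assays that gave an IC50 when retested across doses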;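 note: the DPM-DC format reads NADH fluorescence rather than 340 nm absorbance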
PMK inhibit – blocks S. pneumoniae phosphomevalonate kinase | 0.49% of 65,000 active | inhibition, % at 10 µM | AID 539 | purified PMK, PK/LDH-coupled NADH absorbance 340 nm;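 active = top-ranked compounds by inhibition in the single 10 µM screen, taking a fixed number of the strongest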;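 note: 0% = full reaction with DMSO carrier and 100% = background rate without enzyme reaction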
A340 absorber – compound absorbs light at 340 nm; compound absorbance at 340 nm, fold over control; fold change at 10 µM; 65,000 tested, under 10 active; AID 708;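 active = at 10 µM dose, initial 340 nm absorbance at least 2 fold that of control wells; inactive = change under 2 fold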;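 note: initial absorbance extrapolated from kinetic A340 decline of NADH oxidation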
Fluor 339 460 – intrinsic fluorescence of library compounds, ex339/em460 – biochemical, MLSMR library, data from DPM-DC assay, artefact control, profiling panel. compound autofluorescence, ex339/em460 nm, NADH buffer; active compounds read high; 1 = no-compound wells, NADH background. fluorescence fold increase at 10 µM. 5.5% of 65,000 active. AID 709;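 active = at 10 µM, mean starting fluorescence two-fold or more over control wells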;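 note: signal is the first read of a kinetic run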
DPM-DC inhibit – S. pneumoniae DPM-DC inhibition; purified DPM-DC, PK/LDH coupled NADH fluorescence; calls only at 10 µM; 0.49% of 65,000 active;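 active = the 320 compounds with the highest percent inhibition in the single-dose primary screen, excluding strongly autofluorescent ones, cut at about 32% in these data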;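 note: kinetic rate of NADH fluorescence loss reporting ADP formed by the decarboxylase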
MK inhibit – S. pneumoniae mevalonate kinase inhibition; purified MK, PK/LDH-coupled NADH absorbance 340 nm; inhibition, % at 10 µM; 0.48% of 65,000 active; AID 555;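 active = ranked among the strongest by inhibition in the single 10 µM screen, a fixed top-ranked set picked for dose follow-up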
Starred values were filed as active, the others as inactive; i = inactive; x = not tested or not shown; + = active, no number. A selection: hits, their analogues and other compounds. The true share with any hit is near 6.3%.

SMILES	NADH enzymes	PMK inhibit	A340 absorber	Fluor 339 460	DPM-DC inhibit	MK inhibit
COc1ccc2c(C(F)(F)F)cc(=O)oc2c1C	2%	3	1	2.9*	x	11
CC(NC(=O)OC1CCCCC1)N1C(=O)C2C3C=CC(C3)C2C1=O (configuration not stated)	5%	9	0.98	1.1	i	6
Cc1ccc2cc(C#N)c(N3CCCN(C(=O)C4CCCO4)CC3)nc2c1C (configuration not stated)	11%	10	0.99	2.4*	i	7
Cc1ccnc(NC(=O)CCC(=O)N(CC(=O)NC2CCCCC2)c2ccc3c(c2)OCO3)c1	4%	x	0.98	1.1	i	7
O=C(O)c1cc(-c2ccco2)nc2ccc(Br)cc12	14%	16	1.1	2.6*	i	5
Clc1c(-c2nnc3n2CCCCC3)sc2ccccc12	5%	14	1	1.1	i	0
CC(NC(=O)Nc1ccc(O)cc1)(C(F)(F)F)C(F)(F)F	1%	4	1	1.1	i	0
[N-]=[N+]=CC(=O)c1ccnc(C(=O)C=[N+]=[N-])c1	2%	6	1.1	1.1	i	0
Cc1nc2c3c(-c4ccccc4)c(-c4ccccc4)oc3ncn2n1	5%	15	1	2	i	0
Cc1ccc(-c2cc(-c3ccccc3)c(C#N)c(N)n2)o1	18%	17	0.99	5.1*	x	18
CCCCNC(=O)c1cc2c(=O)n3cccc(C)c3nc2n(CCN2CCOCC2)c1=N	3%	1	1.1	3.8*	x	4
CC1CCN(CCCNC(=O)c2coc3nc4ccccc4nc23)CC1	3%	10	1	3.4*	x	7
CCOC(=O)CCn1c2nc(C)cc(C)c2c(=O)n1-c1ccccc1	34%	64*	1.1	4.5*	x	3
COc1ccccc1-c1c(C)c(C)nc(N)c1C#N	9%	8	1.1	2.4*	i	8
O=C(NC1CCCCC1)N(CCN1CCOCC1)Cc1cc2cc3c(cc2[nH]c1=O)OCCO3	10%	10	1.1	4.4*	x	9
Oc1ccc(N=Cc2ccc(-c3cccs3)s2)cc1	9%	10	1.1	2.2*	x	7
O=C1CC(c2ccco2)CC2=C1C(c1ccccc1)n1nc(C(F)(F)F)nc1N2 (configuration not stated)	12%	7	1.1	2.8*	i	9
CCc1cc(=O)oc2cc(OCC(=O)N3CCc4ccccc43)ccc12	10%	17	1	3.2*	i	2
Nc1ccc(C(=O)c2ccc3c(c2)OCCO3)cc1N	3%	0	1.2	1.1	i	6
CCOc1ccc2[nH]c(=O)c(CN(CCO)C(=O)c3ccc(Br)cc3)cc2c1	19%	42*	1.1	2.6*	i	1
CC(=O)Nc1ccn(-c2ccccc2)n1	2%	1	1	1.1	i	11
Cc1nc2oc3c(NCc4ccccn4)ncnc3c2c2c1COC(C)(C)C2	5%	3	1	1.9	+	0
O=C1c2oc3ccccc3c(=O)c2C(c2ccc(Br)cc2)N1c1ncccn1 (configuration not stated)	4%	4	1	1.1	i	7
COc1ccc2nc3c(cc2c1)c(NC(=O)c1cccs1)nn3CC(C)C	11%	12	1	3.7*	x	9
Nc1nc2ccccc2n1CCOc1ccccc1Cl	2%	6	1	1.1	i	0
SMILES	NADH enzymes	PMK inhibit	A340 absorber	Fluor 339 460	DPM-DC inhibit	MK inhibit
CCC1(C)Cc2c(sc3[nH]c(=O)[nH]c(=O)c23)CS1 (configuration not stated)	4%	4	1	2.3*	x	3
CCCCCCOC(=O)C(C#N)c1nc2ccccc2nc1N1CCCCC1 (configuration not stated)	4%	13	1	1.1	i	3
Cn1c(=O)c2ncn(CC(=O)Nc3ccc4oc(-c5cccc6ccccc56)nc4c3)c2n(C)c1=O	6%	3	1.1	3.7*	x	8
Cc1ccc(-c2c(C)c(-c3ccc(F)cc3)nc(N)c2C#N)o1	6%	11	1.1	3*	i	7
COc1ccc(-c2nc(C#N)c(NC(C)c3ccccc3)o2)cc1OC (configuration not stated)	6%	6	1	3.9*	x	5
Cc1cccc(C)c1NS(=O)(=O)c1c(C)[nH]c(=O)[nH]c1=O	2%	6	1	1.2	i	0
CCOc1ccc(N2CCn3c2nc2c3c(=O)n(CCc3ccccc3)c(=O)n2C)cc1	9%	8	1.1	1.6	i	5

Screening data from PubChem.
